From PubChem BioAssay
Calls of active or inactive are those of the source.

Legend:
[1] = optical density shifts of acrAB sulA E. coli – strain DRC41, OD650, 48 h, E. coli filamentation inducer project, primary screen (AID 1152); details: higher = more signal, called active from +8 up or from −8 down;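 further: E. coli MC1000 strain DRC41 lacking acrAB efflux pump and sulA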
[2] = probe aLefty1 binding on compound microarray – biochemical, small-molecule microarray, 635/667 nm fluorescence, primary screen (AID 1153); details: higher = more signal;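 further: score merges spot fluorescence with signal-to-noise ratio from the scanned slide images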
[3] = plasmodial surface anion channel blockers, osmotic lysis – cell-based, P. falciparum Indochina, OD700, 1 h, primary screen (AID 1154); details: P. falciparum Indochina infected RBC osmotic lysis, higher = more signal, called active from +8 up or from −8 down
[4] = plasmodial surface anion channel blockers, osmotic lysis – cell-based, P. falciparum Indochina, OD700, 2 h, primary screen (AID 1155);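 further: lysis reports solute entry through the parasite surface anion channel PSAC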; details: P. falciparum Indochina infected erythrocytes, higher = more signal, called active from +8 up or from −8 down
[5] = changes in parasitized red cell lysis, either direction – P. falciparum Indochina, OD700, 3 h, PSAC antagonist project, primary screen (AID 1156); details: P. falciparum-infected erythrocytes, osmotic lysis, higher = more signal, called active from +8 up or from −8 down
[6] = plasmodial surface anion channel blockers, osmotic lysis – cell-based, P. falciparum Indochina, OD700, 18 h, primary screen (AID 1157); details: P. falciparum Indochina infected erythrocytes, osmotic lysis OD700, 18 h; higher = more signal, called active from +8 up or from −8 down
[7] = S6 kinase pathway phospho-S6 level changes – cell-based, A549, cytoblot, luminescence, serum-stimulated, primary screen (AID 1158); details: 5 h, higher = more signal;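 further: serum-stimulated A549 lung adenocarcinoma cells; signal is phosphorylated S6 detected by cytoblot immunostaining with HRP secondary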
[8] = target: NADPH oxidase 2 (Homo sapiens) (UniProt P04839); assay: compounds shifting NOX2 Amplex Red fluorescence – cell-based, HEK293-NOX2, PMA-stimulated, NOX inhibitor project, primary screen (AID 1159); details: 45 min, higher = more signal, called active from +8 up or from −8 down; further: test concentration not given here
[9] = target: NADPH oxidase 4 (Homo sapiens) (UniProt Q9NPH5); assay: compounds shifting NOX4 Amplex Red fluorescence – cell-based, HEK293-NOX4, tetracycline-induced, NOX inhibitor project, primary screen (AID 1160); details: HEK293-NOX4, Amplex Red H2O2 fluorescence, 45 min; higher = more signal, called active from +8 up or from −8 down
[10] = target: NADPH oxidase 5 (Homo sapiens) (UniProt Q96PH1); assay: compounds shifting NOX5 Amplex Red fluorescence – cell-based, HEK293-NOX5, NOX inhibitor project, primary screen (AID 1161); details: HEK293-NOX5, ionomycin, 45 min, higher = more signal
[11] = compound effects on lung adenocarcinoma cell viability – A549, calcein-AM fluorescence, 48 h, basal, profiling panel (AID 1162); details: higher = more signal; further: test concentration not given here
[12] = compound effects on differentiated 3T3-L1 adipocyte viability – cell-based, 3T3-L1 adipocytes, calcein-AM fluorescence, 48 h, basal, profiling panel (AID 1163); details: 3T3-L1 adipocytes viability, higher = more signal; further: test concentration not given here
[13] = compound effects on hepatocellular carcinoma cell viability – HepG2, calcein-AM fluorescence, 48 h, basal, profiling panel (AID 1164); details: higher = more signal; further: test concentration not given here
[14] = compound effects on multiple myeloma cell viability – MM1S, calcein-AM fluorescence, 48 h, basal, profiling panel (AID 1165); details: higher = more signal;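 further: viability of MM1S multiple myeloma cells under basal unstimulated conditions; test concentration not given here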
[15] = calcein-AM signal in unstimulated myeloma cells – cell-based, calcein-AM fluorescence, 48 h, PK04 Diversity Set, profiling panel (AID 1166); details: RPMI8226 myeloma viability, higher = more signal;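 further: cells grown under basal conditions without added stimulus; test concentration not given here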
[16] = JC-1 mitochondrial signal, unstimulated HepG2 cells – cell-based, JC-1 fluorescence, 24 h, 100 nL compound, profiling panel (AID 1167); details: HepG2 mitochondrial potential, higher = more signal; further: test concentration not given here
[17] = JC-1 mitochondrial signal, unstimulated adipocytes – cell-based, JC-1 fluorescence, 3T3-L1 adipocytes, 24 h, 100 nL compound, profiling panel (AID 1168); details: JC-1 mitochondrial fluorescence, higher = more signal, called active from +8 up or from −8 down; further: test concentration not given here
[18] = JC-1 mitochondrial signal, unstimulated myeloma cells – cell-based, JC-1 fluorescence, RPMI8226, 24 h, 100 nL compound, profiling panel (AID 1169); details: JC-1 mitochondrial potential fluorescence, higher = more signal; further: test concentration not given here
[19] = JC-1 mitochondrial signal, unstimulated MM1S myeloma – cell-based, JC-1 fluorescence, 24 h, 100 nL compound, profiling panel (AID 1170); details: MM1S mitochondrial potential, higher = more signal; further: test concentration not given here
[20] = resazurin metabolic signal in A549 cells – cell-based, resazurin fluorescence, 24 h, PK04 Diversity Set, profiling panel (AID 1171); details: A549 viability, higher = more signal, called active from +8 up or from −8 down; further: test concentration not given here

Chain of NADPH oxidase 4 (Homo sapiens) (Q9NPH5 whole entry, looked up): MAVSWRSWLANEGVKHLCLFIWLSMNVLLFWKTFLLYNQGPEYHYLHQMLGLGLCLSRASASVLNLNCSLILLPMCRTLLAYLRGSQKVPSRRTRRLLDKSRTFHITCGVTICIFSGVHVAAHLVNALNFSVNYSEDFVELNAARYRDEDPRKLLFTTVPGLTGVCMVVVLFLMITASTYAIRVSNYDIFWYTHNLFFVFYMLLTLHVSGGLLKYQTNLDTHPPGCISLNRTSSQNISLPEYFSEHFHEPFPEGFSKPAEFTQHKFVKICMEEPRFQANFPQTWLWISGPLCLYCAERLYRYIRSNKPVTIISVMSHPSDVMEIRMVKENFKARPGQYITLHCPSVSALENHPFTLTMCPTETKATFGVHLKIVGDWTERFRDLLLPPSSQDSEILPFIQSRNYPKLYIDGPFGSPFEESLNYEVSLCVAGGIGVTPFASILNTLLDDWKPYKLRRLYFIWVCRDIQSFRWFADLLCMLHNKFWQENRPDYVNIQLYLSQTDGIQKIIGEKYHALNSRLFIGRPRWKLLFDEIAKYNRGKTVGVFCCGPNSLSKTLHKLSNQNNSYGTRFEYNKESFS
Chain of NADPH oxidase 5 (Homo sapiens) (Q96PH1 whole entry, looked up): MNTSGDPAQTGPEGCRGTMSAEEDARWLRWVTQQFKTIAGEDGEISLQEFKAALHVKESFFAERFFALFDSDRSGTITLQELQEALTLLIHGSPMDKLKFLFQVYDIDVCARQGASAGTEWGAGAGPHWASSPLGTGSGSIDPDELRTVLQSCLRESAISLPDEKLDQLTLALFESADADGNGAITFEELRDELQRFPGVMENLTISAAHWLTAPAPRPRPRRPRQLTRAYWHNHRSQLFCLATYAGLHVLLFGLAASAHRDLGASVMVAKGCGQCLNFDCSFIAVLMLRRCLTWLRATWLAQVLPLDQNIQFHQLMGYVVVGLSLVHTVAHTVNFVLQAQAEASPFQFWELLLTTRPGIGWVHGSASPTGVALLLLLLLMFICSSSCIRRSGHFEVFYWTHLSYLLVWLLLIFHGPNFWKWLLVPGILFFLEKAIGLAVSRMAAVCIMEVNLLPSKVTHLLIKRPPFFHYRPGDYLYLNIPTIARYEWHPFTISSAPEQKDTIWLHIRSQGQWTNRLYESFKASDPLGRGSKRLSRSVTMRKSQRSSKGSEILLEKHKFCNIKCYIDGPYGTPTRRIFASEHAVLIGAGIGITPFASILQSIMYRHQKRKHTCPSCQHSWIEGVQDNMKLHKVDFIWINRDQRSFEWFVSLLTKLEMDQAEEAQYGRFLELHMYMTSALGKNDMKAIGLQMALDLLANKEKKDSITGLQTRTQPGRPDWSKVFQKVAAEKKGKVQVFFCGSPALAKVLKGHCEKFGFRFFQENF
Chain of NADPH oxidase 2 (Homo sapiens) (P04839 whole entry, looked up): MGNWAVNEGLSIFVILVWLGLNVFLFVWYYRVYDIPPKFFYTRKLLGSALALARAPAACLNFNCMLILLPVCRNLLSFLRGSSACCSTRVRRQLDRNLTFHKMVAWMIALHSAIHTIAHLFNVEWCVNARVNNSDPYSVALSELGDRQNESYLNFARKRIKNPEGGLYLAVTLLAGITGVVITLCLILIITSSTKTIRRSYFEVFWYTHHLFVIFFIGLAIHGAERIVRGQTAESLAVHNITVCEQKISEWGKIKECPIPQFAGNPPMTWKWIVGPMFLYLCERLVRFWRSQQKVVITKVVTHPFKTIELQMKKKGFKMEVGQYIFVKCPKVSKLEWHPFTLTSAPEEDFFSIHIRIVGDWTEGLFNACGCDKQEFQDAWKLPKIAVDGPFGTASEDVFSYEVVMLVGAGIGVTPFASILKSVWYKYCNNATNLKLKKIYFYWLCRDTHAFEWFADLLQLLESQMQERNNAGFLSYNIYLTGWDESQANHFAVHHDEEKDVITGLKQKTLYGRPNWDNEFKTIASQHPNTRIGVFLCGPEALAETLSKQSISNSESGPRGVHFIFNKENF

| SMILES | z-score [1] | composite z-score [2] | z-score [3] | z-score [4] | z-score [5] | z-score [6] | z-score [7] | z-score [8] | z-score [9] | z-score [10] | z-score [11] | z-score [12] | z-score [13] | z-score [14] | z-score [15] | z-score [16] | z-score [17] | z-score [18] | z-score [19] | z-score [20] |
| --- | --- | --- | --- | --- | --- | --- | --- | --- | --- | --- | --- | --- | --- | --- | --- | --- | --- | --- | --- | --- |
| O=C1c2ccccc2[C@](Cc2ccccc2I)(C(=O)NCC(F)(F)F)[C@H](c2ccc(CO)cc2)N1Cc1ccccc1C(F)(F)F | 1.37 (inactive) | -0.597 | 2.78 (inactive) | 0.55 (inactive) | 0.564 (inactive) | 0.449 (inactive) | 0.179 | 1.27 (inactive) | 0.605 (inactive) | 2.32 | 0.187 | 1.31 | -0.529 | -2.72 | -2.27 | 0.535 | -0.225 (inactive) | -0.248 | 0.415 | 1.32 (inactive) |
| COc1ccc(-c2cc3c(c(-c4ccccc4)n2)[Si](C(C)C)(C(C)C)O[C@H]3c2ccccc2)cn1 | -1.27 (inactive) | -0.147 | 1.71 (inactive) | 0.489 (inactive) | -0.479 (inactive) | -0.183 (inactive) | -0.442 | 0.601 (inactive) | 0.451 (inactive) | 0.929 | 0.705 | -0.263 | 0.674 | -1.48 | -1.85 | -1.57 | -0.739 (inactive) | -0.707 | -0.225 | 1.51 (inactive) |
| CO[C@H]1COC(=O)CC=C[C@H](C)COC(=O)[C@@H](OCc2ccccc2)C=C[C@@H]1C | -0.168 (inactive) | -0.338 | 0.733 (inactive) | -1.13 (inactive) | -0.858 (inactive) | -2.2 (inactive) | 1.27 | 0.837 (inactive) | -0.234 (inactive) | 0.164 | -0.696 | -0.886 | 0.806 | 0.178 | -1.73 | 0.96 | 0.877 (inactive) | 0.103 | 0.398 | 0.0283 (inactive) |
| O=C(NCC(O)CO)[C@]1(Cc2ccccc2)N=C(c2ccc(OCCCO)cc2)O[C@@H]1c1ccccc1 (stereo partly specified) | 0.738 (inactive) | 1.39 | 25.1 (active) | 12 (active) | 0.267 (inactive) | 0.35 (inactive) | 0.807 | 0.489 (inactive) | 1.68 (inactive) | 1.7 | -0.798 | 1.91 | -2.22 | -1.26 | -1.08 | -1.81 | 1.03 (inactive) | 0.159 | 0.245 | 0.519 (inactive) |
| CC(C)(C)OC(=O)CC[C@@]1(C(=O)NCc2ccccc2)N=C(c2ccc(OCCCO)cc2)O[C@@H]1c1ccccc1 | 1.9 (inactive) | 0.736 | 23.9 (active) | 11.3 (active) | 1.61 (inactive) | 1.7 (inactive) | 3.43 | -1.25 (inactive) | 0.596 (inactive) | -0.58 | -0.595 | 1.16 | -0.907 | -2.37 | -3.23 | 1.9 | 4.19 (inactive) | -0.791 | -0.552 | -2.88 (inactive) |
| CO[C@H]1COC(=O)CC=C[C@H](C)[C@@H](OC)COC(=O)[C@H](Cc2ccccc2)NC(=O)CC=C[C@@H]1C | -0.76 (inactive) | -0.183 | -0.235 (inactive) | -0.912 (inactive) | 0.959 (inactive) | -2.2 (inactive) | 0.659 | 0.93 (inactive) | -1.49 (inactive) | 0.404 | 0.0767 | 1.57 | 0.219 | 0.196 | 0.988 | 0.566 | 0.746 (inactive) | -0.0213 | 1.14 | 0.345 (inactive) |
| C=CCN(C(=O)C1N(c2ccc(CCO)cc2)C(=O)C2C(C(=O)O)C3C=CC21O3)C(C)(C)C (stereo unspecified) | 2.75 (inactive) | 0.0445 | 0.0302 (inactive) | -1.14 (inactive) | -1.43 (inactive) | -1.91 (inactive) | 0.434 | 1.9 (inactive) | -1.46 (inactive) | 0.845 | 0.478 | 1.86 | 0.134 | 1.69 | -0.265 | 0.556 | 2.37 (inactive) | 0.0149 | 1.08 | -1.3 (inactive) |
| COc1ccc([Si](C)(C)[C@H]2[C@H](CCO)O[C@@]3(C(=O)N(Cc4ccc(N5CCCCC5=O)cc4)c4ccccc43)[C@@H]2C)cc1 | 0.178 (inactive) | 0.0361 | 29.4 (active) | 25.6 (active) | -0.512 (inactive) | 2.98 (inactive) | 1.26 | 1.11 (inactive) | 0.347 (inactive) | 1.5 | -0.124 | 0.705 | -0.263 | -2.59 | -0.628 | 1.05 | 1.04 (inactive) | -0.48 | -0.119 | -2.32 (inactive) |
| C#CCCCON=C1C[C@@H](O)[C@@H](O)[C@@H]2[C@@H]3C(=O)N(Cc4ccc5c(c4)OCO5)C(=O)[C@@H]3CC[C@@H]12 | 0.741 (inactive) | 0.137 | – | – | – | – | -0.0259 | 0.192 (inactive) | 0.773 (inactive) | -0.019 | 0.347 | -1.2 | -0.61 | 1.03 | 0.351 | 0.722 | 1.44 (inactive) | 0.412 | -1.46 | 0.414 (inactive) |
